Among the data in PubChem BioAssay (NCATS) are Potency values, retold here.

“And” between values parts separate entries of the source, which are not always exact repeats. Equal values may be shown once. Records with an inconclusive call do not appear. Where a call stands in place of a potency, no number is given. The source holds several records for some structures; these can differ, active in one and inactive in another. The source made the active and inactive calls. Calls come from the whole dose curve; as a rule, active = well fitted inhibition curve with a large enough effect; inconclusive = small, poorly fitted or top-dose-only effect; inactive = no such curve, though single readings can be large or run the other way.
Potency is the fitted concentration of half-maximal effect.

This experiment is described as follows: qHTS assay for measurement of the activity of small molecule inhibitors on Zika virus induced Caspase-3 activity in human iPSC derived neural progenitor cells (hNPCs) (AID 1224857). Note: nearly all actives have a fitted effect of over 65% in size. Conditions: hNPCs ZIKV-induced caspase-3/7, Caspase-Glo luminescence, 6 h; series mostly up to 45.7 µM. From the text:
National Center for Advancing Translational Sciences [NCATS]
Johns Hopkins University School of Medicine
Increase in the Caspase-3 activity indicates an activation of apoptosis cell death pathway caused by Zika virus infection in certain types of neuronal cells including human neural progenitor cells (hNPCs), astrocytes, and astrocytoma cell line (SNB-19). This cell-based caspase-3 activity assay measures the increased caspase-3 activity in the human iPSC derived neural progenitor cells (hNPCs) after a 6-hour Zika virus infection with a luminescence readout. A decrease in the luminescence signal in this assay by small molecule treatment indicates an inhibitory effect of that small molecule on the Zika virus induced caspase-3 activity that may correlate with its effect on reduction of Zika virus caused cell death.
The medium for hNPCs consists of DMEM/F12, N2 supplement (ThermoFisher, Cat.# 17502048), NEAA (ThermoFisher, Cat. # 11140050), 2 ug/ml heparin, 2 uM cyclopamine, and B27 (ThermoFisher, Cat. # 17504044). A Caspase-Glo 3/7 assay kit (catalog number G8092; Promega, Madison, WI) was used to detect caspase-3 activity induced by Zika virus infection in human cells. The reagent mixture was reconstituted as described in the protocol from the manufacturer. Polystyrene tissue culture treated and PDL coated white plates were obtained from Greiner Bio-One (Monroe, NC). Cells were seeded in 384- or 1536-well assay plates and cultured at 37 C with 5% CO2 for 16 to 20 hours. The typical cell seeding density in the 1536-well plate assay is 350 cells/well in 3 ul medium for hNPCs in tissue culture treated plates. Compounds were added to cells and incubated for one hour before addition of ZIKV solution to cells (2 FFU/cell). After incubation at 37 C with 5% CO2 for 6 hours, the reagent mixture of Caspase-Glo 3/7 assay kit was added to each well, followed by incubation at room temperature for 30 minutes. The luminescence intensity of the assay plates was measured using a ViewLux plate reader (PerkinElmer). Data were normalized by using the cell-containing wells without ZIKV as a negative control (0% induction of caspase 3/7 activity) and wells containing ZIKV infected cells (Caspase-3 activity induced) as a positive control (100% induction of caspase 3 activity). The percentage inhibitions of the increased Caspase-3 activity by small molecule inhibitors were then calculated.
A general note: Quantitative high-throughput screening tests each substance at several concentrations.
For `NC(=O)c1cccc(N)c1`, the Potency entry was “inactive”.

For `Cc1cc(NS(=O)(=O)c2ccc(N)cc2)no1`, the Potency result is “inactive”.

As for `CC(C)C1CCC(C(=O)N[C@H](Cc2ccccc2)C(=O)O)CC1` (stereo not given in full), the Potency entry was “inactive”.

As to `CC[C@H](C)C(=O)O[C@H]1C[C@@H](C)C=C2C=C[C@H](C)[C@H](CC[C@@H]3C[C@@H](O)CC(=O)O3)[C@H]21`, the Potency result was “inactive”.

Consider `CN(Cc1cc(Br)cc(Br)c1N)C1CCCCC1`, for which the Potency result is “inactive”.

On to `COc1cc(NCc2ccc3nc(N)nc(N)c3c2C)cc(OC)c1OC`, for which the Potency entry is “inactive”.

As for `NS(=O)(=O)c1cc2c(cc1Cl)NC(C(Cl)Cl)NS2(=O)=O` (stereo not given), the Potency entry is “inactive”.

Consider `O=C(NCC1CN(c2ccc(N3CCOCC3=O)cc2)C(=O)O1)c1ccc(Cl)s1` (stereo not given), for which the Potency result is “inactive”.

In the case of `CS(=O)(=O)c1ccc([C@@H](O)[C@@H](CO)NC(=O)C(Cl)Cl)cc1`, the Potency result was “inactive”.

In the case of `CN(C)c1ccc(C(=C2C=CC(=[N+](C)C)C=C2)c2ccc(N(C)C)cc2)cc1`, the Potency result is “inactive”.

As to `S=P(N1CC1)(N1CC1)N1CC1`, the Potency result was “inactive”.

As for `O=C(O)CSCC(=O)NC1CCSC1=O` (stereo not given), the Potency entry was “inactive”.

For `O[C@@H](CNC[C@H](O)[C@H]1CCc2cc(F)ccc2O1)[C@@H]1CCc2cc(F)ccc2O1`, the Potency entry was “inactive”.

Regarding `CC(=O)[C@H]1CC[C@H]2[C@@H]3CCC4=CC(=O)CC[C@]4(C)[C@H]3CC[C@]12C`, the Potency entry is “inactive”.

In the case of `CCOC(=O)c1ccc(C#Cc2ccc3c(c2)C(C)(C)CCS3)nc1`, the Potency result was “inactive”.

In the case of `CCc1cc(C(N)=S)ccn1`, the Potency entry is “inactive”.

Regarding `COc1nc(N)nc2c1ncn2[C@@H]1O[C@H](CO)[C@@H](O)[C@@H]1O`, the Potency entry is “inactive”.

Take `COc1ccccc1OCC(O)COC(N)=O` (stereo not given): the Potency result is “inactive”.

Turning to `COCCCOc1cc(C[C@@H](C[C@H](N)[C@@H](O)C[C@H](C(=O)NCC(C)(C)C(N)=O)C(C)C)C(C)C)ccc1OC`, the Potency result is “inactive”.

For the compound `CCN[C@H]1C[C@H](C)S(=O)(=O)c2sc(S(N)(=O)=O)cc21`, the Potency result is “inactive”.

For the compound `NNC(=O)c1ccncc1`, the Potency entry is “inactive”.

As to `CC(C)(C)C(=O)OCOP(=O)(COCCn1cnc2c(N)ncnc21)OCOC(=O)C(C)(C)C`, the Potency entry was “inactive”.

Consider `NC1(c2ccc(-c3nc4ccn5c(=O)[nH]nc5c4cc3-c3ccccc3)cc2)CCC1`, for which the Potency result is “inactive”.

As to `CCCCS(=N)(=O)CCC(N)C(=O)O` (stereo not given), the Potency result was “inactive”.

As for `CC[C@H](NC(C)C)[C@H](O)c1ccc(O)c2[nH]c(=O)ccc12`, the Potency result was “inactive”.

In the case of `C[C@@H](CN1CC(=O)NC(=O)C1)N1CC(=O)NC(=O)C1`, the Potency entry was “inactive”.

Take `CN1CCN(c2c(F)cc3c(=O)c(C(=O)O)cn4c3c2OCN4C)CC1`: the Potency entry was “inactive”.

In the case of `COc1ncnc(NS(=O)(=O)c2ccc(N)cc2)c1OC`, the Potency result was “inactive”.

With `Nc1ccc(S(=O)(=O)Nc2ccccn2)cc1`, the Potency entry is “inactive”.

Regarding `NC(N)=NC(N)=NCCc1ccccc1`, the Potency result was “inactive”.

For `Cc1noc(NS(=O)(=O)c2ccc(N)cc2)c1C`, the Potency result was “inactive”.

`COC(=O)Nc1nc2ccc(C(=O)c3ccccc3)cc2[nH]1`: the Potency entry is “inactive”.

In the case of `Cc1onc(-c2ccccc2Cl)c1C(=O)N[C@@H]1C(=O)N2[C@@H]1SC(C)(C)[C@@H]2C(=O)O`, the Potency result was “inactive”.

Turning to `CCOC(=O)c1ccc(OC(=O)CCCCCN=C(N)N)cc1`, the Potency entry was “inactive”.

Consider `CN(C)CCc1c[nH]c2ccc(CS(=O)(=O)N3CCCC3)cc12`, for which the Potency result was “inactive”.

Regarding `CC(C)NCC(O)c1ccc(NS(C)(=O)=O)cc1` (stereo not given), the Potency result was “inactive”.

As for `CNCC[C@H](Oc1cccc2ccccc12)c1cccs1`, the Potency result was “inactive and 23.5 µM (active)”.

Turning to `Cc1c(-c2ccc(O)cc2)n(Cc2ccc(OCCN3CCCCCC3)cc2)c2ccc(O)cc12`, the Potency result is “inactive”.

For `CCN(CC)CC#CCOC(=O)C(O)(c1ccccc1)C1CCCCC1` (stereo not given), the Potency result was “inactive”.

Turning to `Cc1nnc(C(=O)NC(C)(C)c2nc(C(=O)NCc3ccc(F)cc3)c(O)c(=O)n2C)o1`, the Potency entry is “inactive”.
